Laboratory results: PubChem BioAssay (NCATS)
Results filed as inconclusive are left out. Active and inactive are the calls of the source. Unless noted, calls come from the whole dose curve; as a rule, active = well fitted curve in either direction with a large enough effect (not every such curve was filed as active); inconclusive = small, poorly fitted or top-dose-only effect, or another doubt; inactive = flat fitted curve, though single readings scatter.

Tests used:
[1] = target: Lysosomal acid glucosylceramidase (Homo sapiens) (UniProt P04062); test: Glucocerebrosidase-p2 (AID 348; in the data active = potency below about 10 µM; note: potency is the fitted concentration of half-maximal effect); conditions: purified GBA, blue fluorogenic substrate, 40 min
Procedure, shortened: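 Compounds titrated from 0.6 nM upwards against 0.2 nM enzyme in pH 5.9 citric acid/KH2PO4, taurocholate, tween-20; blue fluorogenic substrate 80 uM, 40 min room temperature, stopped and read Ex 365/Em 440 for AC50.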

[2] = AP1 Signaling Pathway (AID 357); conditions: ME-180 AP-1-bla reporter, EGF-induced, beta-lactamase ratio, 5 h; at 7.69 µM (top of the series) unless noted;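 note: ME-180 reporter cells stimulated with EGF at its EC50 level; % is set by controls: 0 for no effect and ±100 for the full control effect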
Procedure, shortened: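 First, ME-180 AP-1-bla cells were cultured overnight at 37 °C in low-serum Opti-MEM. Next, titrated compounds with EC50 EGF were incubated 5 hours. Finally, CCF4 was added for 2.5 hours and the 460/530 nm ratio recorded.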

[3] = target: Cytochrome P450 1A2 (Homo sapiens) (UniProt P05177); test: p450-cyp1a2 (AID 410; calls by dose curve; note: potency is the fitted concentration of half-maximal effect;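 for activity change, negative = inhibition: -100% = full effect of reference inhibitor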); conditions: recombinant CYP1A2, luciferin-ME demethylation, luminescence; series mostly up to 57 µM
Procedure, shortened: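 Luminescent readout of luciferin formed from Luciferin-ME by human CYP1A2; data normalized against complete inhibition by 57 uM furafylline. Enzyme 20nM, substrate 100uM at Km, 100mM KPO4 buffer, 60 min reaction at room temperature.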

[4] = NFAT Signaling Pathway (AID 444); conditions: Jurkat NFAT-bla M1, carbachol, beta-lactamase ratio, 5 h; at 7.69 µM (top of the series) unless noted;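 note: carbachol stimulus at about its EC50 of 1 µM final; % is set by controls: 0 for no effect and ±100 for the full control effect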
Procedure, shortened: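 Read-out: CCF4 FRET ratio (460 nm/530 nm) after 1 h RT dye loading, used for %activity and AC50 from titration series. Cells: Jurkat NFAT-β-lactamase/M1 line, treated with compound plus 1 uM carbachol for 5 h, 37 °C.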

[5] = Stat Signaling Pathway (AID 446); conditions: ME-180 SIE beta-lactamase reporter, IL-6 stimulated, 5 h; at 7.69 µM (top of the series) unless noted;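 note: ME-180 cervical cancer cells given 40 pM IL-6 alongside compound; SIE-controlled beta-lactamase reporter measured as 460/530 nm FRET emission ratio; % is set by controls: 0 for no effect and ±100 for the full control effect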
Procedure, shortened: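 ME-180 SIE-bla cells; overnight plating; cpd + IL-6 40 pM, 5 h, 37 C; LiveBLAzer 2.5 h RT; 460/530 nm emission ratio. Normalized to 300 pM IL-6 and 125 nM JAK inhibitor controls.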

[6] = target: Glucocorticoid receptor (Homo sapiens) (UniProt P04150); test: GR-EFC Redistribution (AID 451; calls by dose curve; note: potency is the fitted concentration of half-maximal effect); conditions: CHO-K1 GR-EFC translocation, beta-gal luminescence, 2 h
Procedure, shortened: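 Translocation of GR-ED fusion to nuclear EA restores b-gal, read by luminescence after 1 h room-temperature detection. Engineered CHO-K1 biosensor cells, 1,000/well, exposed 2 h at 37 C to titrations up to 46 uM final.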

[7] = target: Mitogen-activated protein kinase 10 (Mus musculus) (UniProt Q61831); test: JNK3 AlphaScreen Assay (AID 530); conditions: JNK3 lysate, c-Jun phosphorylation; series mostly up to 57.1 µM;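 note: kinase came from lysate of stimulated human HepG2 cells; signal reports phosphorylation of biotinylated GST-cJun 1-79 at Ser73 with 10 µM ATP; % is set by controls: 0 for no effect and ±100 for the full control effect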
Procedure, shortened: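 Compound titrations were preincubated 15 minutes at room temperature with substrate, antibody and pre-activated JNK3-containing HepG2 lysate. Reactions were started with 10 uM ATP and stopped with EDTA-containing bead buffer for AlphaScreen detection.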

[8] = target: 3',5'-cyclic-AMP phosphodiesterase 4B (Homo sapiens) (UniProt Q07343); test: qHTS Assay for Inhibitors of PDE-IV (AID 607; active = well fitted activation curve with a large enough effect in the main read-out, with a control signal flat, not every such curve was filed as active; note: % of control where 0% means no effect); conditions: HEK293 ACTOne CNG channel cells, membrane potential fluorescence; series mostly up to 22.9 µM
Procedure, shortened: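 ACTOne HEK293 cells carry a modified cAMP-gated CNG channel and express endogenous PDE4; plated 1000 cells/well, compounds up to 22.9 uM final. Membrane-potential dye fluorescence (ex 535/em 590) was read; parental cells received 10 uM forskolin + 100 uM RO 20-1724.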

[9] = target: Cytochrome P450 3A4 (Homo sapiens) (UniProt P08684); test: qHTS Assay for Activators of Cytochrome P450 3A4 (AID 885; active = well fitted curve in the direction sought with a large enough effect; an effect the other way counts as inactive or inconclusive; note: nearly all actives have a fitted effect of over 65% in size); conditions: recombinant CYP3A4, Luciferin-PPXE luminescence, 60 min; series mostly up to 57.1 µM
Procedure, shortened: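 20nM CYP3A4 + 25uM Luciferin-PPXE (=KM), 200mM KPO4; cpd 10 min RT; NADPH regen, 60 min RT; stop w/ detection buffer, 20 min; luminescence. Normalized to 57 uM ketoconazole.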

[10] = qHTS Assay for Lipid Storage Modulators (AID 1519; calls by dose curve); conditions: Drosophila S3 cells, BODIPY lipid droplet/cell ratio, laser cytometry, cells loaded with oleic acid; for activity change, negative = inhibition: at 57.5 µM (top of the series)
Procedure, shortened: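 Cells seeded at 5,000 per well were treated with compounds over a concentration series and loaded with oleic acid (400 uM, as added). Lipid droplet fluorescence (488 nm excitation, 500-530 nm channel) was read by laser-scanning cytometry and normalized to 20 uM Triacsin C.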

[11] = Primary qHTS for small molecule stabilizers of the endoplasmic reticulum resident proteome: Secreted ER Calcium Modulated Protein (SERCaMP) assay (AID 1508630; active = well fitted curve in the direction sought with a large enough effect; an effect the other way counts as inactive or inconclusive; note: % is set by controls: 0 for no effect and ±100 for the full control effect); conditions: SH-SY5Y GLuc-SERCaMP (Gaussia luciferase released on ER calcium loss) secretion, thapsigargin, luminescence; series mostly up to 38.4 µM
Procedure, shortened: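 GLuc-SERCaMP-expressing SH-SY5Y cells, pretreated 16 h with compound, are challenged with thapsigargin to empty ER calcium stores; after 4 h, coelenterazine is added directly to the medium and luminescence is imaged.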

[12] = target: Cytochrome P450 2C19 (Homo sapiens) (UniProt P33261); test: qHTS Assay for Inhibitors and Substrates of Cytochrome P450 2C19 (AID 899; active = well fitted curve in the direction sought with a large enough effect; an effect the other way counts as inactive or inconclusive; note: nearly all actives have a fitted effect of over 60% in size; note: potency is the fitted concentration of half-maximal effect); conditions: recombinant CYP2C19, luciferin-H EGE luminescence; series mostly up to 57.1 µM
Procedure, shortened: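 Luminescence readout of luciferin formed from 10uM Luciferin-H EGE (KM level) by 5 nM CYP2C19 in 50mM KPO4. 60 min NADPH-driven reaction at 37C after 10 min compound preincubation; data scaled to 57uM ketoconazole inhibition.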

[13] = target: Cytochrome P450 2D6 (Homo sapiens) (UniProt P10635); test: qHTS Assay for Inhibitors and Substrates of Cytochrome P450 2D6 (AID 891; active = well fitted curve in the direction sought with a large enough effect; an effect the other way counts as inactive or inconclusive; note: nearly all actives have a fitted effect of over 60% in size; note: potency is the fitted concentration of half-maximal effect); conditions: recombinant CYP2D6, luciferin-ME EGE luminescence; series mostly up to 57.1 µM
Procedure, shortened: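 Human CYP2D6 (5 nM) with 30 uM Luciferin-ME EGE (at Km) in 100 mM KPO4, compound preincubated 10 min, then NADPH regeneration system for 60 min at room temperature. Luciferin read by luminescence; normalized to 1.43 uM quinidine.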

[14] = measured here: cell count channel max response
[15] = measured here: lipid channel max response

3',5'-cyclic-AMP phosphodiesterase 4B (Homo sapiens), sequence (Q07343 whole entry, looked up): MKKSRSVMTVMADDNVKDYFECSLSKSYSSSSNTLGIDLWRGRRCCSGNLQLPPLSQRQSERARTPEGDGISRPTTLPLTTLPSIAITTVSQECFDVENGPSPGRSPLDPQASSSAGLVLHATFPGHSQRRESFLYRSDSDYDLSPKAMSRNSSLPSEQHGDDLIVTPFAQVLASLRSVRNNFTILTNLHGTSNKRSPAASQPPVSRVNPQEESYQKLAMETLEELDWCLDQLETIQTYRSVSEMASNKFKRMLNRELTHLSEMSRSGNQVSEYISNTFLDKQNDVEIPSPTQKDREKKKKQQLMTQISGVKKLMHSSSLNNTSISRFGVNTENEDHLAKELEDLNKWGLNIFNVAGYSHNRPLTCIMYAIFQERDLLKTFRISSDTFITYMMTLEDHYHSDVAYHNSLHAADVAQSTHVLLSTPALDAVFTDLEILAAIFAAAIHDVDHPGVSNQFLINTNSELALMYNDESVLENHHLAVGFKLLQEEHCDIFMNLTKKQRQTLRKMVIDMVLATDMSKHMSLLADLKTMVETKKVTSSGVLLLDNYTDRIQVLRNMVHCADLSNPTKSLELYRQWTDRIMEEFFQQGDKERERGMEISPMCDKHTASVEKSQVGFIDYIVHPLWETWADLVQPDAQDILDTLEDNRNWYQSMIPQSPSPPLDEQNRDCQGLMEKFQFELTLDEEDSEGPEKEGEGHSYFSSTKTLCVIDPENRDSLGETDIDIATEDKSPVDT
Cytochrome P450 1A2 (Homo sapiens), sequence (P05177 whole entry, looked up): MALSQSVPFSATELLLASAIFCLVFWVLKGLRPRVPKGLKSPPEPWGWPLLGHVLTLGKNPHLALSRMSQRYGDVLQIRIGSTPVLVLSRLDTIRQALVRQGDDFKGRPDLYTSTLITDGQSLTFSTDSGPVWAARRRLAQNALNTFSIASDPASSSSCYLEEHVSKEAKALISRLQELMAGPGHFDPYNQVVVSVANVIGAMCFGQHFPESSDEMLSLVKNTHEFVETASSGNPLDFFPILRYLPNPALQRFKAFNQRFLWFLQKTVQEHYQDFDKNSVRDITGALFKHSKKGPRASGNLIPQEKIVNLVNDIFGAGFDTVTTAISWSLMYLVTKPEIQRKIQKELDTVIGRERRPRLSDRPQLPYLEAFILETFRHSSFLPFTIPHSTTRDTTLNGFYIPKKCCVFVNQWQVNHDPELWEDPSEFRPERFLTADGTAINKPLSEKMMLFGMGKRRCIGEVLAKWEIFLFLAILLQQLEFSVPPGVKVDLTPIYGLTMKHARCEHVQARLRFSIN
Cytochrome P450 3A4 (Homo sapiens), sequence (P08684 whole entry, looked up): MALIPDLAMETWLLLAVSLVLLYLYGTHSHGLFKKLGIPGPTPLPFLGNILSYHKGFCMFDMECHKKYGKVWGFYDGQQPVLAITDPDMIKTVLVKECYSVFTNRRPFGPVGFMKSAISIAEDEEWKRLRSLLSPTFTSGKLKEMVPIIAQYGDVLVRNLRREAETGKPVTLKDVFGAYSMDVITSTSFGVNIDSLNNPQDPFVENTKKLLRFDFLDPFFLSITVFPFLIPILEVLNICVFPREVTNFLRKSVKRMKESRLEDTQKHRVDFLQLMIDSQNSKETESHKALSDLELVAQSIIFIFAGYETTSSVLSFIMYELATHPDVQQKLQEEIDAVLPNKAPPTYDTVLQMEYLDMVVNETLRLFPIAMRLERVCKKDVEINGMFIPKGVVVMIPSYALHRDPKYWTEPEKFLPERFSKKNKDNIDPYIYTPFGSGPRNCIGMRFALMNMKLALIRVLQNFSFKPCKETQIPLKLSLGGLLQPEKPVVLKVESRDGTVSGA
Lysosomal acid glucosylceramidase (Homo sapiens), sequence (P04062 whole entry, looked up): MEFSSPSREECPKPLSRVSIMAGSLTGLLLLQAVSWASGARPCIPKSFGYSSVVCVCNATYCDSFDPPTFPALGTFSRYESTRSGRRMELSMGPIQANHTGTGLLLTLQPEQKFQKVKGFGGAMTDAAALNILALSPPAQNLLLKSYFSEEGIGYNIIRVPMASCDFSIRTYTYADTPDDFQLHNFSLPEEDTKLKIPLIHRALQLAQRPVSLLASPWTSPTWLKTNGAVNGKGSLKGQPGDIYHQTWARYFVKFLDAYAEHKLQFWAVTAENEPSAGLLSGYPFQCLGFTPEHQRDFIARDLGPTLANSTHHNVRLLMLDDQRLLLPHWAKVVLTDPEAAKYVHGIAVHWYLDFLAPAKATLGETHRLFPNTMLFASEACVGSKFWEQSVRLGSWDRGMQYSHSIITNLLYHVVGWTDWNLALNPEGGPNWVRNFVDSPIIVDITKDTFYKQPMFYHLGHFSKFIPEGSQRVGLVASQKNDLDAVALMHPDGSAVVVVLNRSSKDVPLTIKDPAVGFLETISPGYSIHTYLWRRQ
Cytochrome P450 2D6 (Homo sapiens), sequence (P10635 whole entry, looked up): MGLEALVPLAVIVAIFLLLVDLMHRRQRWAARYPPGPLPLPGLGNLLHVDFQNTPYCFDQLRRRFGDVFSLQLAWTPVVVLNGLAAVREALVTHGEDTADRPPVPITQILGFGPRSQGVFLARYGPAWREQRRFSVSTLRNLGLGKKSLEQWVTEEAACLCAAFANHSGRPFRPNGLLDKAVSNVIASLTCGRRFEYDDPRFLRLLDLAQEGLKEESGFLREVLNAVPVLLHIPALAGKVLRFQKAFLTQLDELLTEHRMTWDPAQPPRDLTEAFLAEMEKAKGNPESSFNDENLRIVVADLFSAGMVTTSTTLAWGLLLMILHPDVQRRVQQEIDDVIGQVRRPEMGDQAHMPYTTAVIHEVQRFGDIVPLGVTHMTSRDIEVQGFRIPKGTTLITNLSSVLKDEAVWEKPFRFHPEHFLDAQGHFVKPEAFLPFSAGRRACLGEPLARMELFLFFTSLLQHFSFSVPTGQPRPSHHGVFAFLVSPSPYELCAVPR
Glucocorticoid receptor (Homo sapiens), sequence (P04150 whole entry, looked up, the tested form may be a part): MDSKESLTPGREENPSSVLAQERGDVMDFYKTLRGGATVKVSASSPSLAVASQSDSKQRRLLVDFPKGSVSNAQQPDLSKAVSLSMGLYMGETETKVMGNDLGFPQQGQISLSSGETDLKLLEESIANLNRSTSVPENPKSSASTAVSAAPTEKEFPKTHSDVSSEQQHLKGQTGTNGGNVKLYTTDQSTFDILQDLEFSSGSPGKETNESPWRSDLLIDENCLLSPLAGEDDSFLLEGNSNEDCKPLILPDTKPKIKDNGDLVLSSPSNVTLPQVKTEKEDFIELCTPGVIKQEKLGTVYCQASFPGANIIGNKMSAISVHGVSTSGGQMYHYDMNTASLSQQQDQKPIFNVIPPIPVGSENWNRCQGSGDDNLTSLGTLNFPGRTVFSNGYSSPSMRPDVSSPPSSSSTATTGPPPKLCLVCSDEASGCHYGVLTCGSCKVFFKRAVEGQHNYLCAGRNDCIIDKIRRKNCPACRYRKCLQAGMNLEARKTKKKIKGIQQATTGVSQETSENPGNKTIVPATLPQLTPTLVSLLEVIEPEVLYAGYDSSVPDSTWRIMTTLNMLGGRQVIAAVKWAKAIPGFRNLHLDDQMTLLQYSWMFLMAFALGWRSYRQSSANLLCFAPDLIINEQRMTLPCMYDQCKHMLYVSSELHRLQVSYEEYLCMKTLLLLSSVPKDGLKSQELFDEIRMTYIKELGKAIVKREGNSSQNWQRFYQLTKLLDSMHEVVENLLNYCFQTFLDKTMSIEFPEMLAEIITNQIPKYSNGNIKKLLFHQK
Cytochrome P450 2C19 (Homo sapiens), sequence (P33261 whole entry, looked up): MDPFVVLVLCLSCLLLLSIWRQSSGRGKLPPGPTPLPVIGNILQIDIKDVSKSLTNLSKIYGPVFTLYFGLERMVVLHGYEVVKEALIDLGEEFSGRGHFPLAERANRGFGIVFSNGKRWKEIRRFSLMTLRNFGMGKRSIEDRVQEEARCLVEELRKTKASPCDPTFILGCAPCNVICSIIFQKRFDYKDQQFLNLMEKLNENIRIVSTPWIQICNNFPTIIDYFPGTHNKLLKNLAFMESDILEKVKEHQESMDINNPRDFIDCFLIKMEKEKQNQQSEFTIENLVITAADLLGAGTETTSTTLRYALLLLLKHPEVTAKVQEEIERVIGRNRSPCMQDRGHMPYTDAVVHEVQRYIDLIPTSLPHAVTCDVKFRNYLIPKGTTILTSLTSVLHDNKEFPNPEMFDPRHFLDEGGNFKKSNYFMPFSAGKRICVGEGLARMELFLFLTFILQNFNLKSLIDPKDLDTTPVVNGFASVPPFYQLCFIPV

SMILES	Potency [1]	activity change, negative = inhibition [2]	Potency [3]	activity change, negative = inhibition [4]	activity, negative = inhibition [5]	Potency [6]	outcome [7]	Potency [8]	Potency [9]	activity change, negative = inhibition [10]	max response [10, 14] [%]	max response [10, 15] [%]	Potency [11]	Potency [12]	Potency [13]
COc1ccc(NC(=O)N2CCCC3(CCN(C(=O)c4cnccn4)CC3)C2)cc1	> 11.4 µM (inactive)	-0.971% (inactive)	inactive	1.32% (inactive)	-7.92% (inactive)	> 46 µM (inactive)	inactive	inactive	inactive	4.77% (inactive)	1.78	8.5	inactive		
Cc1noc(C)c1C(=O)N1CCC2(CCCN(C(=O)Nc3cccc(F)c3)C2)CC1	> 11.4 µM (inactive)	-3.17% (inactive)	15.8 µM (active)	-8.48% (inactive)	-0.0561% (inactive)	> 46 µM (inactive)	inactive	inactive	inactive	5.45% (inactive)	9.33	19.9	inactive		
O=C(Nc1ccccc1)N1CCCC2(CCN(C(=O)c3ccco3)CC2)C1	> 11.4 µM (inactive)	-8.89% (inactive)	20 µM (active)	-7.1% (inactive)	-4.1% (inactive)	> 46 µM (inactive)	inactive	inactive	inactive	4.55% (inactive)	12	20.3	inactive		
COc1ccc(NC(=O)N2CCC3(CC2)CCN(C(=O)c2csnn2)CC3)cc1	> 11.4 µM (inactive)	-4.35% (inactive)	6.31 µM (active)	3.59% (inactive)	-12% (inactive)	> 46 µM (inactive)	inactive	inactive	inactive	8.17% (inactive)	17.2	29.5	inactive		
O=C(c1cnccn1)N1CCC[C@@]2(CCN(Cc3nccs3)C2)C1	> 11.4 µM (inactive)	-10.4% (inactive)	inactive	8.21% (inactive)	-0.706% (inactive)	> 46 µM (inactive)	inactive	inactive	inactive	4.59% (inactive)	14.2	20.9	inactive		
CC(=O)N1CCC2(CCCN(c3ccccc3)C2)CC1	> 11.4 µM (inactive)	-11.7% (inactive)	inactive	9.86% (inactive)	-0.0216% (inactive)	> 46 µM (inactive)	inactive	inactive	inactive	1.01% (inactive)	9.92	12.8	inactive		
O=C(c1ccco1)N1CCC[C@@]2(CCN(c3ccccc3)C2)C1	> 11.4 µM (inactive)	-8.72% (inactive)	7.94 µM (active)	-13.1% (inactive)	-4.84% (inactive)	> 46 µM (inactive)	inactive	inactive	inactive	-7.59% (inactive)	11.4	4.34	inactive	5.01 µM (active)	
Cn1cccc1C(=O)N1CCC[C@@]2(CCN(Cc3cc(C(F)(F)F)cc(C(F)(F)F)c3)C2)C1	> 11.4 µM (inactive)	8.92% (inactive)	inactive	7.04% (inactive)	8.87% (inactive)	> 46 µM (inactive)	inactive	inactive	inactive	-3.99% (inactive)	-0.0419	-1.35	inactive		3.98 µM (active)
COC(=O)N1CCC2(CCCN(Cc3ccccc3OC)C2)CC1	> 11.4 µM (inactive)	-7.44% (inactive)	inactive	-73.7% (active)	-10.7% (inactive)	> 46 µM (inactive)	inactive	inactive	inactive	-2.47% (inactive)	15.3	15.9	inactive		3.16 µM (active)
N#Cc1cccc(NC(=O)N2CC[C@@]3(CCCN(C(=O)c4ccncc4)C3)C2)c1	> 11.4 µM (inactive)	-19.8% (inactive)	inactive	1.61% (inactive)	4.09% (inactive)	> 46 µM (inactive)	inactive	inactive	inactive	1.67% (inactive)	17.2	21.1	inactive		
COC(=O)N1CCC[C@@]2(CCN(C(=O)Nc3cccc(F)c3)C2)C1	> 11.4 µM (inactive)	-17.4% (inactive)	15.8 µM (active)	-2.35% (inactive)	1.62% (inactive)	> 46 µM (inactive)	inactive	inactive	inactive	5.97% (inactive)	20.5	28.7	inactive		
COC(=O)N1CCC2(CCCN(C(=O)Nc3cccc(F)c3)C2)CC1	> 11.4 µM (inactive)	-3.15% (inactive)	inactive	-20.9% (inactive)	-5.21% (inactive)	> 46 µM (inactive)	inactive	inactive	inactive	-17.4% (inactive)	-0.146	-17.1	inactive		
CC(C)NC(=O)N1CCCC2(CCN(C(=O)c3cccc(F)c3)CC2)C1	> 11.4 µM (inactive)	-13.6% (inactive)	inactive	-16.5% (inactive)	-2.81% (inactive)	> 46 µM (inactive)	inactive	inactive	inactive	3.5% (inactive)	20.4	27.6	inactive	inactive	inactive
